# Data: PubChem BioAssay (Tox21)
# Values without a mark were called inactive. Records with an inconclusive call do not appear. Entries that show only a call come without a potency. Calls of active or inactive are those of the source. Unless noted, calls come from the whole dose curve; as a rule, active = well fitted curve in the direction sought with a large enough effect in the repeat runs; inconclusive = weak or mixed curves; inactive = no such curve, though single readings can be large; an effect the other way counts as inactive or inconclusive.
# Assays:
# [1] = qHTS assay to identify small molecule agonists of the hypoxia (HIF-1) signaling pathway - cell viability counter screen (AID 1224844; calls by dose curve; note: nearly all actives have a fitted effect of over 50% in size)
# Procedure, shortened: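 Viability counter screen: HRE-bla ME-180 cells plated 5 hrs before compound addition, treated 17 hrs at 37C and 5% CO2, then CellTiter-Glo added after the FRET reporter read; luminescence after 30 min.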
# [2] = qHTS assay to identify small molecule agonists of H2AX (AID 1224845; active = well fitted activation curve with a large enough effect in the signal ratio in the repeat runs, not every such curve was filed as active; the % refers to the signal ratio)
# Procedure, shortened: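 Wild-type CHO-K1 cells plated overnight, then exposed 3 hr at 37C to compounds at 15 concentrations (0.76% DMSO). Lysed, then HTRF anti-pH2AX(S139)-cryptate/anti-H2AX-d2 detection after 24 hr at room temperature; emissions 665 and 620 nm.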
# [3] = qHTS assay to identify small molecule agonists of the hypoxia (HIF-1) signaling pathway (AID 1224846; active = well fitted activation curve with a large enough effect in the signal ratio in the repeat runs, not every such curve was filed as active; the % refers to the signal ratio)
# Procedure, shortened: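 Agonist mode reporter screen. ME-180 cells stably expressing bla under HRE control received test compounds in DMSO for 17 hrs (37C, 5% CO2), and beta-lactamase activity was then detected with the CCF4-AM FRET substrate.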
# [4] = qHTS assay to identify small molecule agonists of H2AX - cell viability counter screen (AID 1224847; calls by dose curve; note: top concentration of the series differs between compounds; nearly all actives have a fitted effect of over 30% in size)
# Procedure, shortened: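 Wild-type CHO-K1 cells (10% FBS medium) were plated overnight at 37C, exposed to compounds at 15 concentrations for 3 hr at 37C (0.76% DMSO final), and viability was read as CellTiter-Glo luminescence after 30 min at room temperature.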
# [5] = qHTS assay to identify small molecule antagonists of the estrogen related receptor (ERR) signaling pathway from Tox21 library (AID 1224848); note: nearly all actives have a fitted effect of over 50% in size
# Procedure, shortened: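 First, 2,000 ERR cells per well were plated and held 6 h at 37 C/5% CO2. Next, compounds in DMSO were pinned in and left 18 h at 37 C. Finally, ONE-Glo was added and luminescence read after 30 min at room temperature.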
# [6] = qHTS assay to identify small molecule agonists of the estrogen related receptor (ERR) signaling pathway from Tox21 library (AID 1224849; calls by dose curve; note: nearly all actives have a fitted effect of over 15% in size); settings: ERR reporter cell line, ONE-Glo luciferase, 18 h; at 92.4 µM (top of the series) unless noted
# Procedure, shortened: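 Quantitative HTS in agonist format: NTP ERR cell line, compounds transferred in DMSO after 6 h plating, 18 h incubation at 37 C, ONE-Glo luminescence endpoint.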
# [7] = qHTS RealTime-Glo MT Cell Viability Assay in HepG2 cells - 24 hour (AID 1224867); note: nearly all actives have a fitted effect of over 50% in size
# Procedure, shortened: (§1)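 Viability was tracked continuously by NanoLuc luminescence from prosubstrate reduced by living HepG2 cells, at successive time points over 40 h of compound exposure. Cells with reagent were preincubated 5 h at 37 °C before compound addition.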
# [8] = qHTS RealTime-Glo MT Cell Viability Assay in HEK293 cells - 32 hour (AID 1224868); note: top concentration of the series differs between compounds; nearly all actives have a fitted effect of over 50% in size
# Procedure, shortened: (§2)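 Viability tracked continuously by luminescence as live cells reduce a prosubstrate for NanoLuc; HEK293 cells preincubated 5 h, compound-treated at 37 C, and read at 0, 8, 16, 24, 32 and 40 h.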
# [9] = A CellTox Green Cytotoxicity Assay to monitor cytotoxicity in HEK293 cells - 0 hour (AID 1224869); note: nearly all actives have a fitted effect of over 50% in size
# Procedure, shortened: (§3)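 Dead-cell fluorescence measured kinetically: asymmetric cyanine dye, HEK293, 600 cells/well, 5 h settle, 23 nL cpd/DMSO, 37 C, reads 0–40 h every 8 h.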
# [10] = qHTS RealTime-Glo MT Cell Viability Assay in HepG2 cells - 40 hour (AID 1224870); note: nearly all actives have a fitted effect of over 50% in size
# Procedure, shortened: (§4)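 HepG2 cells mixed with RealTime-Glo MT reagents (NanoLuc plus cell-permeant prosubstrate) were seeded at 600 cells/well, incubated 5 h at 37 C/5% CO2, then pinned with compounds in DMSO; nonlytic luminescence tracked viability during 40 h treatment.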
# [11] = qHTS RealTime-Glo MT Cell Viability Assay in HEK293 cells - 16 hour (AID 1224872)
# Procedure, shortened: as §2
# [12] = qHTS RealTime-Glo MT Cell Viability Assay in HepG2 cells - 8 hour (AID 1224873); note: nearly all actives have a fitted effect of over 55% in size
# Procedure, shortened: as §4
# [13] = qHTS RealTime-Glo MT Cell Viability Assay in HEK293 cells - 40 hour (AID 1224874); settings: RealTime-Glo luminescence; max response: stronger effect = lower value; note: nearly all actives have a fitted effect of over 50% in size
# Procedure, shortened: (§5)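 600 HEK293 cells per well, dispensed already mixed with RealTime-Glo MT reagents. Compound dosing came 5 h later. The same wells were read for luminescence at 0, 8, 16, 24, 32 and 40 h of exposure at 37 C.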
# [14] = A CellTox Green Cytotoxicity Assay to monitor cytotoxicity in HEK293 cells - 24 hour (AID 1224875); note: nearly all actives have a fitted effect of over 45% in size; note: potency is the fitted concentration of half-maximal effect
# Procedure, shortened: as §3
# [15] = A CellTox Green Cytotoxicity Assay to monitor cytotoxicity in HepG2 cells - 16 hour (AID 1224876); note: nearly all actives have a fitted effect of over 45% in size; note: potency is the fitted concentration of half-maximal effect
# Procedure, shortened: (§6)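 First, HepG2 cells (600/well) mixed with reagent were plated; second, after 5 h at 37 C they received compounds via pintool; third, fluorescence was measured at 0 h through 40 h at 8 h intervals.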
# [16] = qHTS RealTime-Glo MT Cell Viability Assay in HepG2 cells - 32 hour (AID 1224877); note: nearly all actives have a fitted effect of over 55% in size
# Procedure, shortened: as §1
# [17] = A CellTox Green Cytotoxicity Assay to monitor cytotoxicity in HepG2 cells - 24 hour (AID 1224878); note: nearly all actives have a fitted effect of over 45% in size; note: potency is the fitted concentration of half-maximal effect
# Procedure, shortened: as §6
# [18] = qHTS RealTime-Glo MT Cell Viability Assay in HEK293 cells - 0 hour (AID 1224880); note: top concentration of the series differs between compounds; nearly all actives have a fitted effect of over 45% in size
# Procedure, shortened: as §5
# [19] = A CellTox Green Cytotoxicity Assay to monitor cytotoxicity in HEK293 cells - 40 hour (AID 1224871); note: nearly all actives have a fitted effect of over 45% in size; note: potency is the fitted concentration of half-maximal effect
# Procedure, shortened: as §3
# [20] = A CellTox Green Cytotoxicity Assay to monitor cytotoxicity in HepG2 cells - 40 hour (AID 1224879); note: nearly all actives have a fitted effect of over 40% in size; note: potency is the fitted concentration of half-maximal effect
# Procedure, shortened: as §6
SMILES,Potency [1],Potency [2],outcome [3],Potency [4],Potency [5],"activity change, positive = activation [6] [%]",Potency [7],Potency [8],Potency [9],Potency [10],Potency [11],outcome [12],max response [13] [%],Potency [14],Potency [15],Potency [16],Potency [17],outcome [18],Potency [19],Potency [20]
CCOc1ccc(OCC)c(Cl)c1,inactive,inactive,inactive,inactive,inactive,4.33,inactive,inactive,inactive,inactive,inactive,inactive,5.94,inactive,inactive,inactive,inactive,inactive,–,–
Oc1ccccc1C=NCc1ccccc1,inactive,inactive,inactive,inactive,–,–,inactive,inactive,–,inactive,inactive,inactive,1.18,inactive,inactive,inactive,inactive,–,inactive,inactive
C=CC(C)(O)CC/C=C(\C)CCC=C(C)C (stereo not given),inactive,inactive,inactive,inactive,–,–,inactive,inactive,inactive,inactive,inactive,inactive,-1.81,54.9 µM (active),17.4 µM (active),–,21.9 µM (active),inactive,49 µM (active),21.9 µM (active)
COC(=O)C(C)O (stereo not given),inactive,inactive,inactive,inactive,–,–,inactive,inactive,–,inactive,inactive,inactive,3.12,inactive,inactive,inactive,inactive,–,inactive,inactive
NC(=O)Cc1cccc(C(=O)c2ccccc2)c1N,inactive,inactive,inactive,inactive,–,–,inactive,inactive,inactive,inactive,inactive,inactive,-24.1,inactive,–,inactive,inactive,inactive,inactive,inactive
C=CCc1cc(OC)c(O)c(C(=O)NCCO)c1,inactive,inactive,inactive,inactive,–,–,inactive,inactive,inactive,inactive,inactive,inactive,15.9,inactive,–,inactive,inactive,inactive,inactive,inactive
CC1(C)C(=O)N(Cl)C(=O)N1Br,inactive,inactive,inactive,inactive,–,–,inactive,inactive,inactive,inactive,–,inactive,17,inactive,–,inactive,inactive,–,inactive,–
